Sampled rows, rich in hits. Any-hit rate of the full collection: about 3.8%.
VDR inhibitor – inhibitors of human vitamin D receptor | AID 504847 | Potency, µM, for inactives: max response, negative = inhibition, actives largely listed as inhibitors | P11473 | hit rate 0.93% among 400,000 | VDR-SRC2-3 peptide fluorescence polarization, 2 h; further: potency means the concentration at half of the fitted maximal effect; on the % scale 0 is the no-effect control and ±100 the full control effect
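Signal is fluorescence polarization, reporting how far test compounds block the interaction of VDR with the SRC2-3 coregulator peptide after a 2 h room-temperature incubation.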
CBFb RUNX1 block – blocks binding between human CBF-beta and RUNX1. Q01196+Q13951. AlphaScreen CBFb-His/RUNX1-biotin binding, biochemical. AID 1477. Potency, µM (series often up to 59.8 µM), for the others: at the top dose activity, negative = inhibition, hits mostly inhibitors. 230,000 tested, under 10 active; further: % of control where 0% means no effect
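Read-out: AlphaScreen. Format: His-CBF-beta with biotinylated RUNX1 (30 nM each) preincubated 20 min, compound 15 min, Ni-chelate plus streptavidin beads 90 min; room temperature throughout.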
MBNL1-CUG inh – MBNL1-poly(CUG) RNA binding inhibition; Q9NR56; TR-FRET MBNL1-His/biotin-(CUG)12 binding, 665/545 ratio; Potency, µM (doses to about 57.5 µM), for inactives: at the top dose activity change, negative = inhibition, hits mostly inhibitors; hit rate 0.036% among 280,000; AID 2675; active means well fitted inhibition curve with a large enough effect in the signal ratio, with a control signal flat, not every such curve was filed as active; inconclusive means small, poorly fitted or top-dose-only effect, or effect the other way, or a change in a side signal; inactive means no such curve, though single readings can be large or run the other way; the % refers to the signal ratio; further: potency means the concentration at half of the fitted maximal effect; on the % scale 0 is the no-effect control and ±100 the full control effect
Target sequence (Q9NR56 whole entry, looked up): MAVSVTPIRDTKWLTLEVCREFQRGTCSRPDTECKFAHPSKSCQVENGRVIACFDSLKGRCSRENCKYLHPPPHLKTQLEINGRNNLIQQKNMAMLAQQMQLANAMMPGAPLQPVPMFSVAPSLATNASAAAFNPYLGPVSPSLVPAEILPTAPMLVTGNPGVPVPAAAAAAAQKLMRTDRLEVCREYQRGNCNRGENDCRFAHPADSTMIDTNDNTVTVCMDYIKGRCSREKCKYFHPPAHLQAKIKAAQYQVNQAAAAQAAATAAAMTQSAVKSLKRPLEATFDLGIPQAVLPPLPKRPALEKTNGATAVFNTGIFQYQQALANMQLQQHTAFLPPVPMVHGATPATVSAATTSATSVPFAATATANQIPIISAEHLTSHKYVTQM
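Ratiometric TR-FRET (665 over 545 nm, excitation 340 nm) tracks disruption of MBNL1-His/biotin-(CUG)12 complex after 60 min at room temperature, with compounds at 92 nM to 58 uM final.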
PLK1 PBD inh – PLK1 (human) polo-box domain binding inhibition. P53350. Plk1 PBD binding of FITC phosphopeptide, fluorescence polarization. Potency, µM, inactives show max response, negative = inhibition, usual class: inhibitors. hit rate 2.8% among 360,000; further: potency means the concentration at half of the fitted maximal effect; series mostly up to about 57 µM; on the % scale 0 is the no-effect control and ±100 the full control effect; nearly all actives have a fitted effect of over 65% in size
KCNH2 3.1 block – KCNH2 3.1 (human) potassium channel inhibition; U2OS KCNH2 3.1, thallium flux FluxOr; stronger effect = lower value; activity change, % (tested at about 1.8 µM); hit rate 0.95% among 340,000; AID 720553;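 active means maximum activity change below -70%; inconclusive means maximum activity change from -70% to -50%; inactive means maximum activity change above -50%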;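 further: thallium influx rate constant from kinetic fluorescence after stimulation buffer; on the % scale 0 is the no-effect control and ±100 the full control effect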
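Thallium flux via FluxOr fluorescence (Red40 quencher, 45 min loading) in U2OS cells virally expressing the KCNH2 3.1 isoform (1.77 x 10^8 /mL virus, overnight at 37 C). Rate constants from 2-min kinetic reads post-stimulation, normalised to positive and negative controls.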
KCNH2 WT inh – inhibitors of human wildtype KCNH2 potassium channel | Q12809 | U2OS, BacMam KCNH2, thallium flux FluxOr; stronger effect = lower value | activity change, % at 1.84 µM | hit rate 0.37% among 340,000;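 active means maximum activity change below -70%; inconclusive means maximum activity change between -70% and -50%; inactive means maximum activity change above -50%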; further: on the % scale 0 is the no-effect control and ±100 the full control effect
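U2OS cells transduced with wild-type KCNH2 virus are loaded with FluxOr dye for 45 min, and thallium flux is measured in kinetic reads before and after stimulation buffer. Rate constants are normalized to DMSO controls.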
* marks the source's active call; other numbers are inactive results; ? = inconclusive; . = no result given. Unless noted, the call rests on the fitted dose curve; in most records, active means well fitted curve in the direction sought with a large enough effect; inconclusive means small, poorly fitted or top-dose-only effect, or another doubt; inactive means no such curve, though single readings can be large; an effect the other way counts as inactive or inconclusive.

SMILES	VDR inhibitor	CBFb RUNX1 block	MBNL1-CUG inh	PLK1 PBD inh	KCNH2 3.1 block	KCNH2 WT inh
CC(NC(=O)Cc1ccc(-c2ccccc2)cc1)c1ccccc1 (centres undefined)	?	10%	-1%	27µM*	-8	-7
COc1ccccc1NC(=S)NCC1CCCCC1	?	-1%	1%	6µM*	2	.
CSCCC(NC(=O)c1ccoc1C)C(=O)O (centres undefined)	-9%	5%	0%	1%	-2	-5
O=C(C1COc2ccccc2O1)N1CCN(c2nc3ccc([N+](=O)[O-])cc3s2)CC1 (centres undefined)	-9%	.	.	-4%	-4	2
C/C(O)=C(\N=Nc1cc(C)ccc1O)C(N)=O	-3%	-9%	?	30µM*	-15	1
CC(Oc1ccccc1F)C(=O)Nc1ccc(-c2nc3ccccc3s2)cc1 (centres undefined)	7%	.	.	.	.	.
O=C(Nc1cccc(NC(=O)c2ccccc2[N+](=O)[O-])n1)c1ccccc1[N+](=O)[O-]	-10%	1%	?	2.7µM*	1	-3
CCCC1(c2ccccc2)NC(=O)N(CC(=O)NCc2ccc(C)cc2)C1=O (centres undefined)	4%	.	0%	-6%	-6	-24
COc1ccc(C(=S)N2CCOCC2)cc1OC(=O)c1cc(OC)c(OC)c(OC)c1	?	.	-6%	27µM*	-79*	2
COc1ccc(CNC(=O)c2ccc3c(c2)CCN3S(=O)(=O)c2ccc(C)cc2)cc1	5%	.	.	.	.	.
Cn1c(=O)c2c(-c3ccccc3Br)n(C(C)(C)C)cc2n(C)c1=O	-2%	.	.	.	.	.
COc1ccc(C(=S)N2CCOCC2)cc1OC(=O)c1ccc(C)cc1	7%	.	-6%	-16%	-14	-4
CCOc1ccc(CCNC(=O)Cn2ncc3c([nH]c4ccccc43)c2=O)cc1OCC	-2%	.	.	.	.	.
CCN(C(=O)Cn1cnc2onc(-c3ccc(F)cc3)c2c1=O)c1cc(C)ccc1C	9%	.	.	.	.	.
Cc1ccc2[nH]c(=O)c(CN(Cc3cccs3)S(=O)(=O)c3ccc4c(c3)OCCO4)cc2c1	-17%	-12%	2%	-24%	-120*	3
Cc1cccc(N2CCN(CC(O)COc3ccc(Cl)cc3)CC2)c1 (centres undefined)	-14%	12%	-10%	-21%	-79*	4
Fc1ccc(C2CC(c3ccco3)n3ncnc3N2)cc1 (centres undefined)	-21%	-8%	-9%	-1%	-175*	-130*
Cc1cccc(C)c1OC(=O)CSc1nnc(-c2cccs2)o1	9%	.	.	.	.	.
CCOc1ccc(NC(=O)CN2C(=O)C3(SCC(=O)N3c3ccc(F)cc3)c3ccccc32)cc1 (centres undefined)	20%	.	.	.	.	.
O=C1OCCC1N(C(=O)C1CC1)c1cccc(Cl)c1 (centres undefined)	-1%	1%	.	.	.	.
CCOc1ccc(-c2cccc(NS(=O)(=O)c3c(C)cc(C)cc3C)c2)nn1	15%	.	.	.	.	.
COC(=O)c1ccccc1NC(=S)N(C)C	8%	2%	-3%	-5%	8	-1
CCOC(=O)c1ccc(NC(=O)c2cccc(C)c2[N+](=O)[O-])cc1	-14%	-10%	-3%	-10%	12	-10
CO[C@@H](CCO)C[C@H]1O[C@H](C(=O)OC(C)C)CC[C@@H]1C	2%	-6%	.	.	.	.
CC1(C(=O)NS(=O)(=O)Cc2cccc(Cl)c2)CCN1C(=O)Cc1ccc(-c2ccccc2)cc1 (centres undefined)	.	.	.	67µM*	.	.
COc1ccc(S(=O)(=O)N2CCC(C(=O)N[C@@H](C)C(=O)NC3CCCC3)CC2)cc1	?	.	0%	19µM*	12	2
O=C(Nc1cccc(-n2cnnn2)c1)c1ccc(Cl)cc1Cl	-23%	.	-4%	30µM*	12	-16
COc1ccccc1CNC(=O)CCn1c(=O)c2ccccc2n(CC(=O)Nc2ccc(C)cc2)c1=O	-2%	.	.	.	.	.
Oc1ccc(NCc2ccc(OCc3ccccc3)cc2)cc1	89µM*	.	?	-9%	-12	3

Source: PubChem BioAssay
